Broadly, the AC50 is the midpoint of the concentration-response curve, whichever way the signal moves.

The nature of test [1]: Tanguay_ZF_120hpf_JAW_legacy: (Legacy) Oregon State University Tanguay Lab 120 Hour Post-fertilization zebrafish Assay for Jaw Malformation (AID 2283638).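 As to AC50: active means more embryos with jaw malformation than DMSO controls.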 The procedure, abridged:
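Binary jaw-malformation call at 120 hpf by brightfield microscopy. Embryos (Tropical 5D strain, chorion removed at 4 hpf) were dosed statically at 6 hpf, one per well, at 28C with 0.64% DMSO. Embryos that died were not scored.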

Test [2] can be described thus: Tanguay_ZF_120hpf_OTIC_legacy: (Legacy) Oregon State University Tanguay Lab 120 Hour Post-fertilization zebrafish Assay for Otic Vesicle Malformation (AID 2283639). In outline:
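Binary scoring of otic vesicle defects at 120 hpf in zebrafish (Tropical 5D) held under static exposure at 28C, sealed and shaded, with final DMSO 0.64%. Embryos dying by 24 or 120 hpf excluded; fitted positively against DMSO.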

The nature of test [3]: Tanguay_ZF_120hpf_PE_legacy: (Legacy) Oregon State University Tanguay Lab 120 Hour Post-fertilization zebrafish Assay for Pericardial Edema (AID 2283640).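 As to AC50: potency for increased incidence of pericardial edema versus DMSO baseline.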 In outline: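 Scoring was binary, by brightfield microscopy at 120 hpf, and skipped where mortality occurred. Wild-type embryos were kept under sealed, foil-covered static exposure at 28C in 0.64% (vol/vol) DMSO.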
Test [4] can be described thus: Tanguay_ZF_120hpf_BRAI_legacy: (Legacy) Oregon State University Tanguay Lab 120 Hour Post-fertilization zebrafish Assay for Brain Malformation (AID 2283641). In outline: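 Binary brightfield scoring of brain malformation at 120 hpf in Tropical 5D larvae held under static exposure at 28C (0.64% v/v DMSO), non-mortality endpoints skipped if dead. Positive control: 5uM trimethyltin chloride; fit versus DMSO.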

A short description of test [5]: Tanguay_ZF_120hpf_PFIN_legacy: (Legacy) Oregon State University Tanguay Lab 120 Hour Post-fertilization zebrafish Assay for Pectoral Fin Malformation (AID 2283648).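 Also: each larva judged yes or no for fin defect by brightfield with dead larvae skipped.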 In outline: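 Binary pectoral fin malformation call at 120 hpf by brightfield microscopy; 5D wild-type zebrafish, chorion removed at 4 hpf, one embryo per well from 6 hpf, static exposure at 28C; DMSO (0.64% final) as baseline.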

A short description of test [6]: Tanguay_ZF_120hpf_CFIN_legacy: (Legacy) Oregon State University Tanguay Lab 120 Hour Post-fertilization zebrafish Assay for Caudal Fin Malformation (AID 2283649). In outline:
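Binary brightfield scoring of caudal fin defects at 120 hpf after static, light-shielded exposure at 28C from 6 hpf. Tropical 5D embryos, chorion removed with pronase at 4 hpf, final DMSO 0.64%.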

The nature of test [7]: Tanguay_ZF_120hpf_PIG_legacy: (Legacy) Oregon State University Tanguay Lab 120 Hour Post-fertilization zebrafish Assay for Pigmentation Malformation (AID 2283650). In outline: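 Brightfield scoring of pigmentation malformation at 120 hpf, recorded as binary present/absent per larva. Exposure: dechorionated 5D wild-type embryos, one per well, static from 6 hpf at 28C, final DMSO 0.64% (vol/vol). Dead embryos not scored.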

Test [8] can be described thus: Tanguay_ZF_120hpf_CIRC_legacy: (Legacy) Oregon State University Tanguay Lab 120 Hour Post-fertilization zebrafish Assay for Circulatory Malformation (AID 2283651). The procedure, abridged:
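Binary circulatory malformation call at 120 hpf by brightfield imaging of zebrafish larvae; chorion removed at 4 hpf, static exposure from 6 hpf in sealed dark plates at 28C, final DMSO 0.64%; non-mortality endpoints skipped if embryo died.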

A short description of test [9]: Tanguay_ZF_120hpf_SWIM_legacy: (Legacy) Oregon State University Tanguay Lab 120 Hour Post-fertilization zebrafish Assay for Swim Bladder Malformation (AID 2283654).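 Also: swim bladder malformation in each larva scored yes or no under brightfield.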 In outline:
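Tropical 5D embryos dechorionated at 4 hpf; 1 embryo/well from 6 hpf; static, sealed, dark exposure at 28C until 120 hpf; final DMSO 0.64%; 5uM trimethyltin chloride positive control; swim bladder defect recorded yes/no; dead embryos not scored.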

Test [10] is described as follows: Tanguay_ZF_120hpf_NC_legacy: (Legacy) Oregon State University Tanguay Lab 120 Hour Post-fertilization zebrafish Assay for Notochord and Tail Malformation (AID 2283656). In outline:
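Binary scoring of notochord distortion by brightfield microscopy; embryos dying were not scored. Wild-type Tropical 5D embryos, chorion removed, exposed singly and statically from 6 to 120 hpf, 28C, sealed, 0.64% DMSO.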

Read-out in test [11]: ABC Transporter (ABCB1), ABCB1 (gene 5243)
Nature of the test: CLD_ABCB1_6hr: CellzDirect (CLD) Gene Expression Assay for ABC Transporter (ABCB1) at 6 hours (AID 2283659).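 Also: hits raise ABCB1 transcript above the DMSO vehicle baseline.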 The procedure, abridged:
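ABCB1 transcript measured by quantitative nuclease protection assay, chemiluminescent read-out, 6 h after dosing human hepatocyte cultures (0.2% DMSO vehicle, daily redosing). Activity fitted as increase over DMSO baseline; cytotoxicity flagged by phase-contrast morphology.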

Read-out in test [12]: Broad substrate specificity ATP-binding cassette transporter ABCG2 (Homo sapiens) (UniProt Q9UNQ0)
Nature of the test: CLD_ABCG2_6hr: CellzDirect (CLD) Gene Expression Assay for ABC Transporter (ABCG2) at 6 hours (AID 2283660). In outline: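 ABCG2 mRNA induction measured by qNPA chemiluminescence in human primary hepatocyte cultures, 6 h post-dose. Chemicals tested at several concentrations against a 0.2% DMSO vehicle; positive-direction fit relative to DMSO.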

The nature of test [13]: Tanguay_ZF_120hpf_SOMI_legacy: (Legacy) Oregon State University Tanguay Lab 120 Hour Post-fertilization zebrafish Assay for Somite Malformation (AID 2283647). In outline:
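Binary somite-defect scoring at 120 hpf, omitted for embryos that died, in wild-type (Tropical 5D) zebrafish with chorion removed by pronase at 4 hpf; static exposure began 6 hpf, single embryos per well, 28C, 0.64% DMSO; fitted positive versus DMSO.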

The test system of test [14] is Thyroperoxidase (TPO), gene 54314. Nature of the test: CCTE_Simmons_AUR_rTPO: CCTE's Amplex UltraRed Assay for Thyroperoxidase (TPO) Inhibition, Simmons Lab (AID 2283662).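 As to AC50: potency for loss of signal meaning inhibition of peroxidase activity.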 In outline:
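Rat thyroid microsomes (5 ug protein) with 25 uM Amplex UltraRed and 300 uM H2O2 in 200 mM phosphate buffer, 30 min at 37C in dark; fluorescence 544/590 nm. Eight concentrations, 5 nM–87.5 uM final, 0.5% DMSO, triplicate biological replicates.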

Read-out in test [15]: xenobiotic metabolism (CYP1A1), CYP1A1 (gene 1543)
Nature of the test: CLD_CYP1A1_6hr: CellzDirect (CLD) Gene Expression Assay for xenobiotic metabolism (CYP1A1) at 6 hours (AID 2283661).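 As to AC50: potency for transcript induction above DMSO vehicle baseline.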 The procedure, abridged:
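Read-out 6 h post-dose: qNPA chemiluminescent quantitation of transcript induction against 0.2% DMSO. Cells were cultured primary human hepatocytes from two separate donor preparations; phase-contrast morphology annotated apparent cytotoxicity.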

Read-out in test [16]: xenobiotic metabolism (CYP1A2), CYP1A2 (gene 1544)
Nature of the test: CLD_CYP1A2_6hr: CellzDirect (CLD) Gene Expression Assay for xenobiotic metabolism (CYP1A2) at 6 hours (AID 2283663). The procedure, abridged:
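mRNA levels quantified by quantitative nuclease protection assay with chemiluminescence, 6 h after dosing human primary hepatocyte cultures (two donors) across several concentrations, vehicle 0.2% DMSO. Induction fitted upward versus DMSO; phase-contrast cytotoxicity annotated.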

Where “and” joins values, the source holds several entries; their conditions need not be identical. Equal values may be shown once. Records with an inconclusive call do not appear. Calls of active or inactive are those of the source. The calls were made as follows: active = hit-call score of the fitted dose curve at least 0.9, where 1 is the maximum; inconclusive = response in the unintended direction; inactive = score below 0.9.

Broad substrate specificity ATP-binding cassette transporter ABCG2 (Homo sapiens), sequence (Q9UNQ0 whole entry, looked up): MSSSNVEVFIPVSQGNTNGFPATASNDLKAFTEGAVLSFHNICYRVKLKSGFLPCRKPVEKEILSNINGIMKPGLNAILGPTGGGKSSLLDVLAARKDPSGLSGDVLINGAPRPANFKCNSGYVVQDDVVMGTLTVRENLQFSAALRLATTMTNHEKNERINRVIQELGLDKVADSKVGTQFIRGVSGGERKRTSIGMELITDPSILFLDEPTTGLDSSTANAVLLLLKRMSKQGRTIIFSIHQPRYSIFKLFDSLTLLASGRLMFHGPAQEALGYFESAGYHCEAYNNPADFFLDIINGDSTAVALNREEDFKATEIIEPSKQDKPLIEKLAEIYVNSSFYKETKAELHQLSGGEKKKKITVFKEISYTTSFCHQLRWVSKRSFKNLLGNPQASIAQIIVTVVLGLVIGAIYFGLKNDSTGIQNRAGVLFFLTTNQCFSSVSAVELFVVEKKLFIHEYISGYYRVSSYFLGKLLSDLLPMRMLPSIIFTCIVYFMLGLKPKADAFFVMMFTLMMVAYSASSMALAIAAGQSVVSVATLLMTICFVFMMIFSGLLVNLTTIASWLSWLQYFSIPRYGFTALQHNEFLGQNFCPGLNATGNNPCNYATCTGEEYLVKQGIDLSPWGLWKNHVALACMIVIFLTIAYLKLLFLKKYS

`O=C(O)c1cc(Oc2ccc(C(F)(F)F)cc2Cl)ccc1[N+](=O)[O-]`: the call in test [1], in [2], in test [3], in test [4], in [5] and in [6] was inactive. The compound was called inactive in test [7], in test [8], in [9], in test [10], in test [11] and in test [12].

Turning to `CCOP(=O)(NC(C)C)Oc1ccc(SC)c(C)c1` (stereo not given), the AC50 in test [1] is 21.6 µM (active); in [3] it was 25.6 µM (active); in [4], 61.8 µM (active). Further, the compound was classed as inactive in test [2], in [13], in test [6], in test [7], in test [8] and in [9]. For the same compound, the call in test [10] and in test [14] was inactive.

For the compound `CON=C(C(=O)OC)c1ccccc1CON=C(C)c1cccc(C(F)(F)F)c1`, the AC50 in test [1] is 5.3 µM (active); in [3] it was 8.26 µM (active). For the same compound, the compound was classed as inactive in [2], in test [13], in test [5], in test [6], in [7] and in test [8]. The compound was called inactive in test [9], in [10], in test [11], in [12] and in test [15].

In the case of `Nc1c(Cl)cc([N+](=O)[O-])cc1Cl`, the half-maximal activity concentration (AC50) was 31.4 µM (active) in test [1]; 36.4 µM (active) in test [2]; 43.1 µM (active) in [3]; 46.3 µM (active) in [4]; 39.1 µM (active) in test [6]; 10.8 µM (active) in test [7]. Moreover, the call in test [13], in test [8], in test [9], in [10] and in test [12] was inactive.

Consider `CCOP(=S)(OCC)Oc1ccc([N+](=O)[O-])cc1`, for which the compound was classed as inactive in test [1], in [2], in test [3], in test [4], in [6] and in test [9]. For the same compound, the compound was called inactive in test [10]. Besides, in [14], the AC50 is 15.5 µM (active).

As for `CCCOCC(=Nc1ccc(Cl)cc1C(F)(F)F)n1ccnc1`, the result in [1], in test [2], in test [3], in [4], in [6] and in test [7] was inactive. Further, the call in test [9], in test [10], in [12] and in test [14] was inactive. The half-maximal activity concentration (AC50) in [15] is 1.9 µM (active).

Regarding `CN(C)[C@@H]1C(=O)C(C(N)=O)=C(O)[C@@]2(O)C(=O)C3=C(O)c4c(O)cccc4[C@@](C)(O)[C@H]3[C@H](O)[C@@H]12`, the call in test [1], in test [2], in test [3], in test [4], in [13] and in test [6] was inactive. In addition, the outcome in test [8], in [10], in test [11] and in test [12] was inactive. The AC50 in [14] is 17.5 µM (active) and 10.5 µM (active) and 15.5 µM (active).

For the compound `CC(Oc1cccc(Cl)c1)C(=O)O` (stereo not given), the outcome in [1], in test [2], in [3], in [4], in test [5] and in test [6] was inactive. Besides, the result in test [7], in [8], in [9], in [10], in test [12] and in test [15] was inactive. Besides, the compound was classed as inactive in test [16].

Values taken from PubChem BioAssay (EPA / NIEHS).
